# Screen size: about 310,000 compounds; about 14,000 (4.5%) showed an effect of 50% or more. The effect is printed as a negative number. The list comes from a sample in which strong results are over-represented; it also holds similar structures and randomly drawn compounds.
# Biological target: human ether-à-go-go-related gene (hERG) potassium channel (human, UniProt Q12809)
# Experiment: primary screen, population patch clamp on CHO cells stably expressing hERG; higher = less effect of the substance
# 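Note: peak tail current of the secondary pulse compared with the same well before compound.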
# Sequence of human ether-à-go-go-related gene (hERG) potassium channel (Q12809 whole entry, looked up): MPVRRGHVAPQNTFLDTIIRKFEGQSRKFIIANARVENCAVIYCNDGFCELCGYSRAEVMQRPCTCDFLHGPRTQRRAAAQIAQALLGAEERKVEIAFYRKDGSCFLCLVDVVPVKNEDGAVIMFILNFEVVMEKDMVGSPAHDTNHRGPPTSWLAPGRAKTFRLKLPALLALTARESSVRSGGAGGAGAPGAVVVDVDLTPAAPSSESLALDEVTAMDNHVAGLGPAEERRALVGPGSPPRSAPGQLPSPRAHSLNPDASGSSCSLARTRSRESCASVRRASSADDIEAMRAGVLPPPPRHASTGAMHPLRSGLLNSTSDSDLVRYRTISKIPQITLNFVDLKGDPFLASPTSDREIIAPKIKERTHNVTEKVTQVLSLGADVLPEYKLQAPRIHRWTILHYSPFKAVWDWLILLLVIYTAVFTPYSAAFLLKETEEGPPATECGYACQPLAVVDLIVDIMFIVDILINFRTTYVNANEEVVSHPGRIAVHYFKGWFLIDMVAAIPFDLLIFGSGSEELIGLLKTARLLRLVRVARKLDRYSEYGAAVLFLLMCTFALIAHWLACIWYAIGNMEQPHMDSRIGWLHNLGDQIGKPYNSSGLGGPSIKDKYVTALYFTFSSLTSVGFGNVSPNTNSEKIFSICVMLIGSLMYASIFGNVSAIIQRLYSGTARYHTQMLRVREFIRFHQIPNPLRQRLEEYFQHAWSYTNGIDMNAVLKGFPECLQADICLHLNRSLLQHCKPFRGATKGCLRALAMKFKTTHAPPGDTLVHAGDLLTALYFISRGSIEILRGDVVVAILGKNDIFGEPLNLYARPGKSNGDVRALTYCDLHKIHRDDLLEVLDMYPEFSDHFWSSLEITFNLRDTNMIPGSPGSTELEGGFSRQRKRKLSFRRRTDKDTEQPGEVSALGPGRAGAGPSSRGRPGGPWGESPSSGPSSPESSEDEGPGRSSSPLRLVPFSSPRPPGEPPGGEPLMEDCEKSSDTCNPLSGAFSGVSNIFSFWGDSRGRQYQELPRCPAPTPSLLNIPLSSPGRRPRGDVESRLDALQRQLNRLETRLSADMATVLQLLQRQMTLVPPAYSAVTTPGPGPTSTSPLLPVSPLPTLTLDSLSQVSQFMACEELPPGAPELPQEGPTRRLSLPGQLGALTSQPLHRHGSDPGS
row,SMILES,"hERG current change (%, negative = inhibition) at 10uM [%]"
1,O=C(O)C1CCCCC1C(=O)N1CCN(S(=O)(=O)c2ccc(F)cc2)CC1 (stereo not drawn),8.47
2,CCOCC(O)CSCc1ccc(Cl)cc1 (stereo not drawn),1.1
3,CC1CCN(CC(O)COc2ccc(C(=O)c3ccccc3)cc2)CC1 (stereo not drawn),-67.4
4,O=C(Nc1cccc(Cl)c1)c1ccc(-n2cncn2)c([N+](=O)[O-])c1,-35
5,CC(=O)NN1C(=O)/C(=C2/Sc3ccc(Cl)cc3N2C)SC1=S,10.6
6,CNC(=O)n1cc(C)c(-c2cccs2)n1,5.15
7,COc1ccc(CCC(=O)NCC(c2ccco2)N2CCc3ccccc32)cc1 (stereo not drawn),-44.2
8,O=C(CCCc1ccccc1)NCCCc1ccccc1,-10.9
9,O=[N+]([O-])c1ccccc1S(=O)(=O)NCCc1ccncc1,14.9
10,COc1cccc(OCc2nnc(SC)n2C)c1,-7.06
11,CC(C)NC(=O)[C@]1(C)CCC[C@@]2(C)C3CC[C@@]4(C)C[C@]3(CCC21)CC4=O (stereo partly drawn),6.23
12,COCCCNC(=S)N1CCN(C(c2ccccc2)c2ccccc2)CC1,5.04
13,Cc1sc(NC(=O)c2ccco2)c(C(c2cccnc2)N2CCN(CCO)CC2)c1C (stereo not drawn),-20.9
14,CCOc1cc2c(cc1OCC)-n1cccc1C(c1cccc([N+](=O)[O-])c1)NC2.Cl (stereo not drawn),-59.9
15,CCc1cc(=O)oc2c(C)c(OCC(=O)N3CC[C@@]4(O)CCCC[C@H]4C3)ccc12,-14.6
16,CCN(CC(=O)NCc1ccc(F)cc1)C(=O)c1ccc(C)o1,6.13
17,Oc1cccc(Nc2nc(N3CCOCC3)nc(N3CCOCC3)n2)c1,8.76
18,O=C(c1ccccc1)c1ccc(OCC(O)CNC2CCCc3ccccc32)cc1 (stereo not drawn),-31.7
19,O=C(c1cccc(C(F)(F)F)c1)C1CCCN(Cc2cccn2-c2ccccn2)C1 (stereo not drawn),-83.5
20,CCN(CC)CC#CCC(O)(c1ccccc1)c1ccc(Br)cc1.Cl (stereo not drawn),-50.1
21,O=C(CCNS(=O)(=O)c1ccccc1)NNC(=O)COc1ccc(Cl)cc1,2.29

row,SMILES,"hERG current change (%, negative = inhibition) at 10uM [%]"
1,O=C(c1ccco1)N1CCC(c2nc3ccccc3[nH]2)CC1,-5.9
2,COc1ccc(C(=O)Nc2nnc(S(=O)(=O)N3CCOCC3)s2)cc1,-3.02
3,O=C(/C=C/c1ccc(Cl)cc1)N1CCN(c2ccc([N+](=O)[O-])c(N3CCOCC3)c2)CC1,-72.4
4,CCc1ccc2[nH]cc(C(=O)OCCOC)c(=O)c2c1,4.42
5,Cc1ccc(S(=O)(=O)N(CC(=O)NCC2CCCO2)Cc2ccc(F)cc2)cc1 (stereo not drawn),-10.6
6,COc1ccc(C2=NCC(CSc3nccc(=O)[nH]3)S2)cc1 (stereo not drawn),1.52
7,Cc1ccc(-c2cn(S(=O)(=O)c3cccc([N+](=O)[O-])c3)nc2N)cc1,15.3
8,COc1ccc(C2CC(c3ccc(Cl)cc3Cl)Nc3nc(N)nn32)cc1OC (stereo not drawn),-18.7
9,COc1ccc(OC)c(N(CC(=O)N2CCC(C)CC2)S(=O)(=O)c2ccccc2)c1,-22.2
10,COc1ccc(CN(C)C(=O)c2cccc(Oc3ccccc3)c2)c(OC)c1OC,-20.6
11,Cc1cc(C)cc(NC(=S)NC2CC3CCCC(C2)N3Cc2cccs2)c1 (stereo not drawn),-52.9
12,CCOc1ccc2ncc(S(=O)(=O)c3ccccc3)c(N3CCN(c4ccc(OC)cc4)CC3)c2c1,-10.9
13,O=C(Nc1nnc(-c2ccncc2)o1)c1ccc2ccccc2c1,-3.08
14,Cc1c(Cl)c([N+](=O)[O-])nn1Cc1ccc(C(=O)N/N=C\c2cccc(Br)c2)o1,-38.7
15,CCOC(=O)c1c(NC(=O)COC(=O)c2ccccn2)sc(C(=O)N(C)C)c1C,4.44
16,Cc1ccccc1CNC(=O)CCCn1ncn2c(cc3occc32)c1=O,-14.7
17,Clc1ccc(OCc2nc(-c3ccccn3)n[nH]2)cc1,-55.6
18,COC(=O)c1ccccc1NC(=O)CN1CCC(NC(=O)c2ccc(C)cc2)CC1,8.67
19,O=C(CNc1ccc2ccccc2c1)N/N=C/c1ccncc1,-8.31
20,CCCCCOc1ccc2oc(=O)c3c(c2c1)CCCN3C(=O)CN1CCCC(C(=O)OCC)C1 (stereo not drawn),-0.3
21,Cc1cccn2c(=O)c3cc(C#N)c(=NC(=O)c4cccnc4)n(CC4CCCO4)c3nc12 (stereo not drawn),-51.1

row,SMILES,"hERG current change (%, negative = inhibition) at 10uM [%]"
1,CC1CCCCN1S(=O)(=O)c1ccc(NC(=O)c2cccc(-n3cnnn3)c2)cc1 (stereo not drawn),-18.4
2,COc1ccccc1N(CC(O)CN1CCCCC1)S(=O)(=O)c1ccc(C)cc1 (stereo not drawn),-29.7
3,CC(C)(C)C(=O)N1CCN(c2ccc(Cl)cc2[N+](=O)[O-])CC1,-39.3
4,Cc1cc(C)cc(NC(=S)NCc2ccc(S(N)(=O)=O)cc2)c1,8.2
5,COc1cc2c(cc1NC(=O)CSc1nc3ccc(C)cc3[nH]1)oc1ccccc12,7.65
6,Cl.Oc1cccc(C(O)CNCc2ccc(-c3ccccc3)cc2)c1 (stereo not drawn),-66
7,O=C(CSc1ncnc2sc3c(c12)CCCC3)c1ccco1,6.66
8,Cc1ccc(C)c(N2CCN(C(=O)CCCn3ncn4c(cc5occc54)c3=O)CC2)c1,-63.4
9,CCC1CCCCN1C(=O)COC(=O)CN(C)S(=O)(=O)c1ccc(NC(C)=O)cc1 (stereo not drawn),7.22
10,CCOc1ccc(S(=O)(=O)Nc2cc(OC)c(OC)cc2C(=O)O)cc1,3.94
11,CCC(C)c1ccc(NC(=O)C/C(C)=N/NC(=O)c2cnccn2)cc1 (stereo not drawn),-17.2
12,O=c1[nH]c(C2CC2)nc2sc3c(c12)CCCC3,15.8
13,CCc1ccccc1NC(=O)C1CCCN(c2ncnc3onc(-c4ccc(F)cc4)c23)C1 (stereo not drawn),11.2
14,COc1ccc(C)cc1-n1c(SCC(=O)NC2CC2)nc2ccccc2c1=O,-17.4
15,Cc1cc(C)cc(C(=O)N(C)C2CCCN(Cc3ccccc3F)C2)c1 (stereo not drawn),-13
16,COc1ccc(-c2csc3nc(-c4ccccc4F)oc(=O)c23)cc1OC,-3.61
17,O=C(CCc1ccccc1)Nc1ccncc1,-56.8
18,CSc1nnc(NC(=O)CCc2ccccc2)s1,-6.33
19,COC(=O)CN=C1OC(=O)N2C(=O)C3=C4[C@@H](C[C@H]5C(=O)N(c6ccccc6)C(=O)[C@H]5[C@H]4[C@@]12Cc1ccccc1)[C@H]1C(=O)N(c2ccccc2)C(=O)[C@H]1[C@H]3C,4.25
20,Cc1cccc(C)c1NC(=O)CN(C)C(=O)c1ccc(-c2cccc(C(F)(F)F)c2)o1,-12.5
21,CSCc1nnc(NC(=O)c2ccc(S(=O)(=O)N(C)C)cc2)o1,20.7

row,SMILES,"hERG current change (%, negative = inhibition) at 10uM [%]"
1,CCS(=O)(=O)c1ncc(Cl)c(C(=O)Nc2ccc(S(=O)(=O)N(C)c3ccccc3)cc2)n1,15.5
2,COCCN(C(=O)CCCC(=O)Nc1ccccn1)C(C(=O)NC1CCCCC1)c1ccc(C)cc1 (stereo not drawn),-17.7
3,COc1ccc([C@@H]2[C@@H]3C(=O)N(C(C)(C)C)C(=O)[C@@H]3[C@]3(Cc4ccc(Cl)cc4)C(=O)N(c4ccc(Br)cc4)C(=O)N23)cc1,2.7
4,CCOc1ccc(N(CC(=O)NC2CCCC2)C(=O)CCC(=O)Nc2ccccn2)cc1,-56.2
5,CC(=O)N1CCN(Cc2nc3cc([N+](=O)[O-])ccc3n2C)CC1,-4.94
6,NC(=O)NC(=O)CSc1nc2cc([N+](=O)[O-])ccc2n1-c1cccc(C(F)(F)F)c1,-57.7
7,CCN(Cc1ccccc1)C(=O)COc1ccccc1,9.21
8,COc1ccc(-n2c(CNC(=O)c3cccs3)n[nH]c2=S)cc1,27.7
9,O=C(COC(=O)c1cc[n+]([O-])cc1)Nc1ccc(Cl)cc1[N+](=O)[O-],15.6
10,COc1ccc(C(=O)N2CCN(C(=O)Cc3ccccc3)CC2)cc1.O=C(O)C(=O)O,0.269
11,CCN1CCN(Cc2ccc(NC(=O)c3ccc(C)c(NC(=O)N4CCNC4=O)c3)cc2C(F)(F)F)CC1,1.09
12,N#C/C(=C\c1c(N2CCC(C(N)=O)CC2)nc2ccccn2c1=O)S(=O)(=O)c1ccccc1,-4.45
13,COc1ccc(-c2nc3c(Br)c(N)c(Br)cc3o2)cc1,7.14
14,COCCCNCC(O)COc1cccc2[nH]c(C)cc12 (stereo not drawn),10
15,COc1ccc(C(=O)NC2CCN(CC(=O)Nc3cccc(OC)c3)CC2)cc1,-25.4
16,COC(=O)c1c(C(=O)OC)c(-c2ccc(C)cc2)n2c1CS(=O)C2 (stereo not drawn),-53.8
17,CN1CCN(C(=O)/C(=C/c2cn(S(=O)(=O)N(C)C)c3ccccc23)NC(=O)c2ccccc2)CC1,0.665
18,COc1ccc(N2CCN(CCCNC(=O)c3cc4sccc4n3C)CC2)cc1,-70.7

# Reference: PMC4336329 (PLoS ONE, 2015)
